TMEM16A act: mouse TMEM16A channel activation, primary screen; 340,000 compounds, 0.3% hits; AID 623877; B-score at 10 µM; Q8BHY3; HEK293 TMEM16A/YFP-H148Q/I152L, iodide quench fluorescence; stronger effect = lower value;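 active = fluorescence-ratio B-score plate-corrected deviation score at least 3 library SD below zero, with starting fluorescence score within 5 deviations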;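 note: channel opened by trigger with iodide after compound preincubation; score built on the fluorescence ratio of max minus min over baseline; more negative score means more quench and so TMEM16A activation or potentiation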
m5-HT2A agonist: agonists of mouse serotonin 5-HT2A receptor (HTR2A) | P35363 | CHO-K1 mHTR2A beta-arrestin complementation, luminescence; percent of 30 µM serotonin response | activation, % at 7.6 µM | 360,000 compounds, 0.66% hits | AID 624169;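 active = activation above a run cutoff, the mean activation of all tested compounds plus 3 SD, cut at about 14% in these data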
TMEM16A inh: mouse TMEM16A channel inhibition, primary screen | Q8BHY3 | HEK293 TMEM16A/YFP iodide influx fluorescence, ionomycin | normalized B-score (activity score, 25-100; higher = stronger inhibition) at 10 µM | 310,000 compounds, 1.2% hits;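 active = ratio plate-corrected score three or more library SD toward inhibition, starting fluorescence score within five deviations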;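 note: score derived from kinetic fluorescence span divided by baseline fluorescence per well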
TLR4-MyD88 BLA: inhibitors of human TLR4-MyD88 binding | O00206+Q99836 | HeLa CL3-4 TLR4/MyD88 BLA complementation, FRET ratio | inhibition, % at 8.4 µM | 200,000 compounds, 0.18% hits | AID 861; in the data active = inhibition above about 25%
NOD2-RIPK2 inh: NOD2-RIPK2 protein interaction inhibition | O43353 | CHO BLA complementation NOD2-RIPK2, CCF4 ratio | inhibition, % at 4.98 µM | 360,000 compounds, 0.38% hits | AID 624267; in the data active = inhibition above about 21%
TLR9-MyD88 block: TLR9-MyD88 interaction inhibition; inhibition, % at 4.98 µM; CHO BLA complementation TLR9-MyD88, CCF4 FRET ratio; 340,000 compounds, 0.21% hits;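 active = inhibition above the mean over all tested compounds plus 3 SD, cut at about 21% in these data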
Target sequence (Q99836 whole entry, looked up): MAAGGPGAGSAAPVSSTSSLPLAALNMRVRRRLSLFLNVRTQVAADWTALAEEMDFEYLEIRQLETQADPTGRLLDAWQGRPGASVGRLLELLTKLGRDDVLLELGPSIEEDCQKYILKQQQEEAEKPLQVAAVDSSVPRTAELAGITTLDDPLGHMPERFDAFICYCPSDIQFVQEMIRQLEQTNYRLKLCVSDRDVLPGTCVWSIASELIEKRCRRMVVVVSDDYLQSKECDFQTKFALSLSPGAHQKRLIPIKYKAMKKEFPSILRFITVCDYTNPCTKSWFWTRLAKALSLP
Target sequence (Q9NR96 whole entry, looked up): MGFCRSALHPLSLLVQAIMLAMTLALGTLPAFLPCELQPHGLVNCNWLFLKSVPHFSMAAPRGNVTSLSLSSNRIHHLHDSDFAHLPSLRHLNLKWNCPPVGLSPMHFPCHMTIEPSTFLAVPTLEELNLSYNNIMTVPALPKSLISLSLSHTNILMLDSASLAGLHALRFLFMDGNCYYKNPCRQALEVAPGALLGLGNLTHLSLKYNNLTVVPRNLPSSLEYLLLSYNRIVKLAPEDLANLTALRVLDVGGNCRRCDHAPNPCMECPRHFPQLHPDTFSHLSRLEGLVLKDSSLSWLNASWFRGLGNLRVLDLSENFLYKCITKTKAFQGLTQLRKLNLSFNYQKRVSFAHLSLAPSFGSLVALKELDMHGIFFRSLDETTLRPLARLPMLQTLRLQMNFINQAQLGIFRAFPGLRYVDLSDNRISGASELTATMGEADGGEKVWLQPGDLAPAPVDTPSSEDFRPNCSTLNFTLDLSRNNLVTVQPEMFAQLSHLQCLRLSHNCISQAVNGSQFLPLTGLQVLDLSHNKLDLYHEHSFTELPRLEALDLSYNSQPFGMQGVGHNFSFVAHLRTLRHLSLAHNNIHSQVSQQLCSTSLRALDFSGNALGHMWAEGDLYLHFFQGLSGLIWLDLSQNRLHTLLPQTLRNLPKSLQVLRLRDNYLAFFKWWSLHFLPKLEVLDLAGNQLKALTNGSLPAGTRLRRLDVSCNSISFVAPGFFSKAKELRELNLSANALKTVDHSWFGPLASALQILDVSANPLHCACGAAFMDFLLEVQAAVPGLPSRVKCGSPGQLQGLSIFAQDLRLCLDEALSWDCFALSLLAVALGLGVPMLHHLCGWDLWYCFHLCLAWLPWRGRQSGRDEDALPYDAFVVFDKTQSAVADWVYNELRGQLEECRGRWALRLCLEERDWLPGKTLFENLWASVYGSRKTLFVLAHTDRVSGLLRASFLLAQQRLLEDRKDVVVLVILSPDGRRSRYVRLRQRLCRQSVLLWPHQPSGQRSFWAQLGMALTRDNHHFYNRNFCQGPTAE
TMEM16A reconf: re-confirmation of mouse TMEM16A chloride channel inhibitors; shares compounds with TMEM16A inh; HEK293 TMEM16A/YFP-H148Q, iodide quench fluorescence; ionomycin added to raise cell calcium; inhibition, % at 10 µM; 2,300 compounds, 39% hits; AID 652189;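 active = mean duplicate percent inhibition, scaled so buffer wells are 0 and the reference blocker 100, over three buffer SD above buffer mean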
HEK293 Ca mobil: counter-screen for TMEM16A inhibitors: effect on calcium mobilization; TMEM16A/YFP HEK293, Fluo4 calcium mobilization; shares compounds with TMEM16A inh; 2,300 compounds, 2% hits; AID 652231; calcium response (% of ionomycin), % at 10 µM;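 active = duplicate-averaged calcium signal over 20% of the ionomycin maximum, relative to buffer baseline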;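 note: each well's signal is peak minus trough fluorescence divided by its pre-addition baseline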
Parental YFP cnt: acts in parental YFP-HEK293 cells lacking TMEM16A, counter-screen | shares compounds with TMEM16A inh | iodide YFP quench, ionomycin | YFP ratio F(max-min)/F0 at 10 µM | 2,300 tested, under 10 active;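 active = yellow fluorescent protein signal ratio exceeding the buffer control mean by over 5 SD of those controls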;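 note: ratio is mean of duplicate wells from kinetic YFP trace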
ClC-1 rat inh: rat ClC-1 inhibition, TMEM16A specificity screen | shares compounds with TMEM16A inh | CHO ClC-1-YFP, iodide influx fluorescence quench; iodide control reads 0, buffer control 100 | ratio percent, % at 10 µM | 2,300 tested, under 10 active;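 active = duplicate-mean ratio percent above the mean of iodide-only control wells, which defines zero, plus 5 of their SD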;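 note: higher percent means stronger block of ClC-1 iodide influx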
OPRM1 ag: OPRM1 agonism in mouse HTR2A counterscreen; shares compounds with m5-HT2A agonist; U2OS OPRM1 beta-arrestin PathHunter, luminescence; DMSO 0%, DAMGO 9.3 µM 100%; activation, % at 9.3 µM; 2,300 compounds, 5.3% hits;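 active = mean activation above the mean of DMSO-only wells plus 3 SD, cut at about 0.5% in these data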
HTR2A ag conf: confirmation of mouse HTR2A serotonin receptor agonists; shares compounds with m5-HT2A agonist; CHO-K1 PathHunter beta-arrestin recruitment, luminescence; DMSO 0%, 30 µM serotonin 100%; activation, % at 7.6 µM; 2,300 compounds, 19% hits; AID 624381;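 active = mean activation across triplicates above the hit threshold derived in the original primary screen, cut at about 15% in these data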
Of the large screens only hits and unclear results are named; the others gave an inactive call (follow-up assays come after a bar, where shown). Sampled rows, rich in hits. Any-hit rate of the full collection: about 2.4%.

O=Cc1ccc(OCc2nnsc2Cl)cc1	none
COc1ccc(NC(=O)COC(=O)c2ccco2)c([N+](=O)[O-])c1	none
O=C(O)CCc1ccc(S(=O)(=O)N2CCOCC2)cc1	none
Cc1ccc2c(c1)[nH]c1c(N3CCN(Cc4ccccc4)CC3)ncnc12	TMEM16A inh 25 | TMEM16A reconf 25% | HEK293 Ca mobil inactive | Parental YFP cnt inactive | ClC-1 rat inh inactive
CC(C)(C)NS(=O)(=O)c1cc(C(=O)Nc2sccc2C#N)ccc1Cl	m5-HT2A agonist 18 | TMEM16A reconf inactive | HEK293 Ca mobil inactive | Parental YFP cnt inactive | ClC-1 rat inh inactive | OPRM1 ag inactive | HTR2A ag conf 15
CCCCC(=O)Oc1c(S(=O)(=O)c2ccccc2)c(C)nn1C(C)(C)C	TMEM16A inh 25 (no result: TLR4-MyD88 BLA) | TMEM16A reconf inactive | HEK293 Ca mobil inactive | Parental YFP cnt inactive | ClC-1 rat inh inactive
COC(=O)c1sccc1NC(=S)N1C(C)CCCC1C (configuration not stated)	none
COc1ccc(CCNc2nc(-c3ccc(NC(C)=O)cc3)cs2)cc1OC	none
Cc1noc(C)c1CSc1nc2ccccc2nc1NS(=O)(=O)c1ccc(Cl)cc1	TMEM16A inh 100 | TMEM16A reconf 29% | HEK293 Ca mobil inactive | Parental YFP cnt inactive | ClC-1 rat inh inactive
CC[C@@H]1CC=C[C@H]2[C@H]1C(=O)N(Cc1ccccc1)[C@H]2c1ccoc1	TMEM16A inh 100 (no result: TLR4-MyD88 BLA) | TMEM16A reconf 44% | HEK293 Ca mobil inactive | Parental YFP cnt inactive | ClC-1 rat inh inactive
Cc1cccnc1NC(=O)CNC(=O)c1cccs1	none (no result: TLR4-MyD88 BLA)
COc1ccc(S(=O)(=O)N2CCCOC2CNC(=O)C(=O)NCCCn2ccnc2)cc1OC (configuration not stated)	none
CCOc1cc(CNCC2CCCO2)cc(Br)c1OCC(N)=O (configuration not stated)	none
C/C(=C\C(=O)c1ccc(C)cc1)NCc1ccc(F)cc1	TMEM16A inh 100 | TMEM16A reconf inactive | HEK293 Ca mobil inactive | Parental YFP cnt inactive | ClC-1 rat inh inactive
COc1ccc(Cl)cc1-n1c(=S)sc2c(=O)[nH]c(SCC(=O)C(C)(C)C)nc21	TMEM16A inh 100 (no result: TLR4-MyD88 BLA) | TMEM16A reconf 28% | HEK293 Ca mobil inactive | Parental YFP cnt inactive | ClC-1 rat inh inactive
Cc1nn(-c2ccccc2)c(C)c1C(=O)OCC(O)=C(C#N)c1nc2ccccc2[nH]1	none (no result: TMEM16A inh, TLR4-MyD88 BLA)
N#CC(c1ccc(F)cc1)c1ccc(C(=O)c2ccc(F)cc2)cc1 (configuration not stated)	m5-HT2A agonist 14, TMEM16A inh 100 | TMEM16A reconf 28% | HEK293 Ca mobil inactive | Parental YFP cnt inactive | ClC-1 rat inh inactive | OPRM1 ag inactive | HTR2A ag conf inactive
CCC(C)NC(=O)C1CCC(CNS(=O)(=O)c2ccc3c(c2)CC(C)N3C(C)=O)CC1 (configuration not stated)	none (no result: TLR4-MyD88 BLA)
CCOC(=O)NC1(C(F)(F)F)NC(=O)N(c2ccc(F)cc2)C1=O (configuration not stated)	none
Cc1ccccc1OCC(=O)N(Cc1ccc(N(C)C)cc1)C1CCS(=O)(=O)C1 (configuration not stated)	TMEM16A inh 100 | TMEM16A reconf inactive | HEK293 Ca mobil inactive | Parental YFP cnt inactive | ClC-1 rat inh inactive
CCCCn1c(=O)c(CCC(=O)OCC(=O)NC(C)c2ccccc2)nc2ccccc21 (configuration not stated)	none
Cc1nnsc1C(=O)NC1CCCc2c1cnn2-c1ccc(C(C)(C)C)cc1 (configuration not stated)	m5-HT2A agonist 14, TMEM16A inh 25 (no result: TLR4-MyD88 BLA) | TMEM16A reconf 20% | HEK293 Ca mobil inactive | Parental YFP cnt inactive | ClC-1 rat inh inactive | OPRM1 ag inactive | HTR2A ag conf inactive
Cc1c(C(=O)N2CCC[C@H]2CO)oc2c(F)cccc12	none (no result: TLR4-MyD88 BLA)
Cc1ccc(N/C(N)=N/c2nc(C)cc(C)n2)cc1	none
CC(=O)Oc1ccc(C(=O)Nc2nnc(C)s2)cc1	none | TMEM16A reconf inactive | HEK293 Ca mobil inactive | Parental YFP cnt inactive | ClC-1 rat inh inactive
CN(Cc1ccccc1)C(=O)COC(=O)c1cc(NS(=O)(=O)c2cccs2)ccc1O	m5-HT2A agonist 21, TMEM16A inh 25 | TMEM16A reconf inactive | HEK293 Ca mobil inactive | Parental YFP cnt inactive | ClC-1 rat inh inactive | OPRM1 ag inactive | HTR2A ag conf inactive
COc1c(C)cc(Br)cc1C(=O)Nc1ccc(Cc2ccncc2)cc1	TMEM16A inh 100 | TMEM16A reconf inactive | HEK293 Ca mobil inactive | Parental YFP cnt inactive | ClC-1 rat inh inactive
CC(C)c1ccc(S(=O)(=O)/N=C2\C=C(NS(=O)(=O)c3ccccc3)C(=O)c3ccccc32)cc1	TMEM16A inh 100 (no result: TLR4-MyD88 BLA) | TMEM16A reconf 91% | HEK293 Ca mobil inactive | Parental YFP cnt inactive | ClC-1 rat inh inactive
CN(c1cccc(NC(=O)CSc2ccc(Cl)cc2)c1)S(C)(=O)=O	TMEM16A inh 100 | TMEM16A reconf 28% | HEK293 Ca mobil inactive | Parental YFP cnt inactive | ClC-1 rat inh inactive
CCCCn1c(SCc2nc3ccccc3s2)nc2cc(S(N)(=O)=O)ccc21	TMEM16A inh 25 | TMEM16A reconf inactive | HEK293 Ca mobil inactive | Parental YFP cnt inactive | ClC-1 rat inh inactive
Cc1cc(N2CCN(CC(O)C(F)(F)F)CC2)c2ccccc2n1 (configuration not stated)	none (no result: TLR4-MyD88 BLA)
